According to PubChem BioAssay (NCATS):
Inconclusive results are not listed. A call without a number means that no potency is given here. Values without a mark were called inactive. Calls of active or inactive are those of the source. The call rests on the fitted dose curve; in most records, active means well fitted inhibition curve with a large enough effect; inconclusive means small, poorly fitted or top-dose-only effect; inactive means no such curve, though single readings can be large or run the other way.

Experiment: Primary qHTS for inhibitors of La Crosse Virus (LACV) - induced cell death in SH-SY5Y cells (AID 1508616); further: top concentration of the series differs between compounds
Conditions: SH-SY5Y LACV cytopathicity rescue, ATP luminescence, 6 d; series mostly up to 9.63 µM
Text: Assay Provider: Karin Peterson Ph.D.
National Institute of Allergy and Infection Diseases, National Institute of Health
La Crosse Virus (LACV) is a California serogroup mosquito-borne arbovirus, family Peribunyaviridae, which is an endemic pathogen in North America and can induce a rare, life-threatening neurological disease in children. LACV was first isolated in the early 1960s, from a summer "rural encephalitis" case in La Crosse, Wisconsin, USA. Since then, LACV encephalitis cases have been found in more than twenty states, with most cases in the Mississippi and Ohio River basins. The life cycle of LACV is maintained between the vector, the eastern tree-hole mosquito Aedes triseriatus, and vertebrate hosts including eastern gray squirrels (Sciurus carolinensis) and chipmunks (Tamiasstriatus grinseus). […] Most LACV infections in humans are asymptomatic or induce mild clinical symptoms of fever, headache, lethargy and vomiting. However, in some cases LACV can cause severe neuroinvasive disease, including encephalitis, meningitis, and meningoencephalitis, requiring hospitalization. To date, there is neither a licensed vaccine nor a Food and Drug Administration (FDA) approved antiviral therapy available to prevent or treat LACV encephalitis. The primary treatment for viral encephalitis is palliative care due to the lack of therapeutics. In the current study, we conducted a screen of 4,096 FDA approved and bioactive small molecules against LACV, by screening for rescue of LACV-induced cell death in SH-SY5Y cells.
LACV-induced cytopathicity assay
SEQUENCE No. (1,2, 3, etc.); […] (e.g., Cells, Incubation, Reagent, etc.); VALUE and DESCRIPTION.
1. Reagent; 2 uL; Cell solution.
3. Compounds; 23nL; Compound library
4. Reagent; 12 uL; LACV virus
6. Reagent; 24 uL; ATPLite (PerkinElmer)
7. Time; 5 min; Room temperature
8. Detection; Luminescence; View
NOTES (numbers refer to sequence above)
1. Seed 6000 SH-SY5Y cells (ATCC CRL-2266) in 2 microL/well media (DMEM/F12 10% FBS, 1x L-Glutamine, 1x Pyruvate, 1x NEAA, 1x Pen/Strep) in 384-well assay plates (tissue culture treated, white, solid bottom).
2. Incubate at 37 degrees C with 5% CO2 for 24 hr.
3. Dispense 23 nL/well compounds in DMSO via pin transfer.
4. Dispense 12 microL/well of LACV (LACV/human/1978) in media at 0.01 MOI.
5. Incubate at for 6 days at 37C 5% CO2
6. Dispense 24 microL/well of ATPLite 1step Luminescence assay system (PerkinElmer).
7. Incubate for 5 min at room temperature.
8. Read luminescence signal (Viewlux plate reader, PerkinElmer). Data was normalized with DMSO control wells containing LACV as 0%, and DMSO control wells without virus as 100%.

SMILES	Potency	activity change
COc1cc(C(O)CO)ccc1OS(=O)(=O)O (stereo not given)	inactive	–
CCCCCCCC/C=C/C(=O)O	inactive	–
Nc1c(CC(=O)O)cccc1C(=O)c1ccc(Br)cc1	inactive	–
O=C(CS)Nc1ccccc1	inactive	–
Cc1ccc(O)c(-n2nc3ccccc3n2)c1	inactive	–
CCCCC1C(=O)N(c2ccccc2)N(c2ccc(O)cc2)C1=O (stereo not given)	inactive	–
CN1CCc2cc(NC(=O)Nc3cccnc3)ccc21	inactive	–
COC(=O)C1=C(C)NC(C)=C(C(=O)OCC(C)=O)C1c1ccccc1[N+](=O)[O-] (stereo not given)	inactive	–
COc1cccc(C(=O)NCCN2CCN(c3ccc(Cl)cc3)CC2)c1	inactive	–
O=c1[nH]c2cc(C(F)(F)F)ccc2n1-c1cc(C(F)(F)F)ccc1O	inactive	–
O=C(Nc1ccc(C(=O)O)c(O)c1)c1ccccc1	inactive	–
N=C1N=C(N)c2cc3ccccc3cc21	inactive	–
C=CC(N)CCC(=O)O (stereo not given)	inactive	–
CC(N)C(=O)OC(C)(C)Cc1ccc(Cl)cc1 (stereo not given)	inactive	–
O=C(Nc1cccc(C(=O)Nc2ccc(S(=O)(=O)O)c3cc(S(=O)(=O)O)cc(S(=O)(=O)O)c23)c1)Nc1cccc(C(=O)Nc2ccc(S(=O)(=O)O)c3cc(S(=O)(=O)O)cc(S(=O)(=O)O)c23)c1	inactive	–
NC(=O)C1=CN(C2OC(COP(=O)(O)OP(=O)(O)OC[C@H]3O[C@@H](n4cnc5c(N)ncnc54)[C@H](OP(=O)(O)O)[C@@H]3O)C(O)C2O)C=CC1 (stereo not given in full)	inactive	–
N#C/C(=C\c1c[nH]c2ccccc12)C(=O)c1ccc(O)c(O)c1	inactive	–
O=C(O)c1cc([N+](=O)[O-])ccc1NCCCc1ccccc1	inactive	–
Nc1nc(SCc2ccc([N+](=O)[O-])cc2)c2ncn([C@@H]3O[C@H](CO)[C@@H](O)[C@H]3O)c2n1	inactive	–
Clc1ccccc1-c1nc(-c2ccncc2)no1	inactive	–

SMILES	Potency	activity change
O=C(O)CNC(=O)C(CS)Cc1ccccc1 (stereo not given)	inactive	–
CC(C)Cc1ccc([C@H](C)C(=O)O)cc1	inactive	–
COc1cc(NC(C)CCCN)c2ncccc2c1 (stereo not given)	inactive	–
O=C(/C=C/c1ccccc1)NCCO	inactive	–
O=C(O)CCCC[C@@H]1CCSS1	inactive	–
Ic1ccc(N2CCN(Cc3c[nH]c4ncccc34)CC2)cc1	inactive	–
Fc1cccc(/C=N/N=C/c2cccc(F)c2)c1	inactive	–
CC(C)OC(=O)c1cc(C(=O)OC(C)C)cc([N+](=O)[O-])c1	inactive	–
Cc1ccc(O)c(N=Nc2ccccc2)n1	inactive	–
O=C(O)Cc1ccc2c(c1)C(=O)c1ccccc1CO2	inactive	–
C[N+](C)(C)CC(=O)[O-]	inactive	–
N.N.O=C(O)C1(C(=O)O)CCC1.[Pt]	inactive	–
CNC(=O)c1c(I)c(NC(=O)CCCCC(=O)Nc2c(I)c(C(=O)O)c(I)c(C(=O)NC)c2I)c(I)c(C(=O)O)c1I	inactive	–
N[C@@H](CC(=O)O)C(=O)O	inactive	–
NC(CCCP(=O)(O)O)C(=O)O (stereo not given)	inactive	–
C=CCCCCCCCCC(=O)O	inactive	–
O=C(O)CC[C@@H](C(=O)O)N1C(=O)c2ccccc2C1=O	inactive	–
CCCCCCCCCCCCCCCC(=O)OC(C)C	inactive	–
CN1CCN(c2cc3c(nn2)Oc2ccccc2N3C)CC1	–	13.6% [at 1.78 µM]
CC(C)NCC(O)COc1cccc2ccccc12 (stereo not given)	inactive	–
